In PubChem BioAssay one finds z-score and composite z-score data, which are given here for eight compounds.

Structures are written as SMILES. Active and inactive are the calls of the source.

The nature of assay [1]: compound effects on differentiated 3T3-L1 adipocyte viability – cell-based, 3T3-L1 adipocytes, calcein-AM fluorescence, 48 h, basal, profiling panel (AID 1163). To be noted: 3T3-L1 adipocytes viability, higher = more signal.
Assay [2] in a line: compound effects on hepatocellular carcinoma cell viability – HepG2, calcein-AM fluorescence, 48 h, basal, profiling panel (AID 1164). To be noted: higher = more signal.
Assay [3] in a line: compound effects on multiple myeloma cell viability – MM1S, calcein-AM fluorescence, 48 h, basal, profiling panel (AID 1165).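 Further: viability of MM1S multiple myeloma cells under basal unstimulated conditions.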 To be noted: higher = more signal.
The nature of assay [4]: calcein-AM signal in unstimulated myeloma cells – cell-based, calcein-AM fluorescence, 48 h, PK04 Diversity Set, profiling panel (AID 1166).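 Further: cells grown under basal conditions without added stimulus.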 The note with it: RPMI8226 myeloma viability, higher = more signal.
Assay [5] in a line: JC-1 mitochondrial signal, unstimulated HepG2 cells – cell-based, JC-1 fluorescence, 24 h, 100 nL compound, profiling panel (AID 1167). To be noted: HepG2 mitochondrial potential, higher = more signal.
A short description of assay [6]: JC-1 mitochondrial signal, unstimulated adipocytes – cell-based, JC-1 fluorescence, 3T3-L1 adipocytes, 24 h, 100 nL compound, profiling panel (AID 1168). To be noted: JC-1 mitochondrial fluorescence, higher = more signal, called active from +8 up or from −8 down.
A short description of assay [7]: JC-1 mitochondrial signal, unstimulated myeloma cells – cell-based, JC-1 fluorescence, RPMI8226, 24 h, 100 nL compound, profiling panel (AID 1169). The note with it: JC-1 mitochondrial potential fluorescence, higher = more signal.
A short description of assay [8]: JC-1 mitochondrial signal, unstimulated MM1S myeloma – cell-based, JC-1 fluorescence, 24 h, 100 nL compound, profiling panel (AID 1170). To be noted: MM1S mitochondrial potential, higher = more signal.
The nature of assay [9]: resazurin metabolic signal in A549 cells – cell-based, resazurin fluorescence, 24 h, PK04 Diversity Set, profiling panel (AID 1171). To be noted: A549 viability, higher = more signal, called active from +8 up or from −8 down.
Assay [10] is described as follows: resazurin metabolic signal in HepG2 cells – cell-based, resazurin fluorescence, 24 h, PK04 Diversity Set, profiling panel (AID 1172). The note with it: HepG2 viability, higher = more signal. (The colour change of resazurin is a common sign of viable cells or microbes.)
A short description of assay [11]: budding yeast growth changes without added modifier – OD600, strain BY4716, 24 h, basal condition, primary screen (AID 1173). The note with it: S. cerevisiae BY4716 growth, OD600, 24 h; higher = more signal, called active from +8 up or from −8 down.
A short description of assay [12]: viability profiling in MM1S myeloma cells – cell-based, resazurin fluorescence, basal, 24 h, PK04 Diversity Set, profiling panel (AID 1174). The note with it: higher = more signal, called active from +8 up or from −8 down.
Assay [13] concerns the target Dihydroorotate dehydrogenase (quinone), mitochondrial (Plasmodium falciparum (isolate 3D7)) (UniProt Q08210). The assay can be described thus: inhibition of P. falciparum DHODH – biochemical, C-terminal His tag, absorbance 600 nm, primary screen (AID 1175).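 Further: recombinant parasite enzyme with a five histidine tag at its C terminus.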 To be noted: PfDHODH enzyme, DCIP absorbance 600 nm; higher = more signal, called active from +8 up or from −8 down.

The nature of assay [14]: growth modulation of vineyard yeast isolate – strain RM11-1a, OD600, basal, 24 h, primary screen (AID 1177).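 Further: cultures grown under basal conditions with no added stressor.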 The note with it: S. cerevisiae RM11-1a growth, OD600, 24 h; higher = more signal, called active from +8 up or from −8 down.
Assay [15] is described as follows: growth of efflux-deficient E. coli DRC39 – strain DRC39, OD650, 24 h, E. coli filamentation inducers, primary screen (AID 1178).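 Further: growth measured as culture turbidity by optical density at 650 nm.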 The note with it: E. coli DRC39 acrAB, higher = more signal, called active from +8 up or from −8 down.
The nature of assay [16]: growth of efflux-deficient E. coli DRC39 – strain DRC39, OD650, 48 h, E. coli filamentation inducers, primary screen (AID 1179).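 Further: screen aims at cell division blockers that make cells filament.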 The note with it: E. coli DRC39 delta-acrAB growth, higher = more signal, called active from +8 up or from −8 down.
Assay [17] is described as follows: viability profiling in RPMI8226 myeloma cells – cell-based, resazurin fluorescence, basal, 24 h, PK04 Diversity Set, profiling panel (AID 1180).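 Further: RPMI8826 multiple myeloma cell line at 5000 cells per well.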 The note with it: higher = more signal.
Assay [18] deals with E3 ubiquitin-protein ligase XIAP (Homo sapiens) (UniProt P98170). The assay can be described thus: small molecules binding XIAP protein – biophysical, small-molecule microarray, fluorescence 635 nm, primary screen (AID 1181).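 Further: score merges 667 nm emission and signal to noise over triplicate slides.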 To be noted: higher = more signal.
Chain of E3 ubiquitin-protein ligase XIAP (Homo sapiens) (P98170 whole entry, looked up, the tested form may be a part): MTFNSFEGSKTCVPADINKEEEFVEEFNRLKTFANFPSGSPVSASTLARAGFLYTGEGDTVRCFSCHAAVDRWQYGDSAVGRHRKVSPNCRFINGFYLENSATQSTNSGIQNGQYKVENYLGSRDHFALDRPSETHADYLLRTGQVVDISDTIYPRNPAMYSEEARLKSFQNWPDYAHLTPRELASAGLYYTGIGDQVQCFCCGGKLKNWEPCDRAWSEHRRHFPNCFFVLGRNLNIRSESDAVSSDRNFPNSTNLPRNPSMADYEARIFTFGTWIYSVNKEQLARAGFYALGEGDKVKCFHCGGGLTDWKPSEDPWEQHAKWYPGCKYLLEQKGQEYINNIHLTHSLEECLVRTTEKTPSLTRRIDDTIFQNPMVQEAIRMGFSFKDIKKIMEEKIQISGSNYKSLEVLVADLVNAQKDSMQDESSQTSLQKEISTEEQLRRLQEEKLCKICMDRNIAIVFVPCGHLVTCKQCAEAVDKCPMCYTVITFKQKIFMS
The subject of assay [19] is XIP peptide (Xip251-270) binding. In words: XIP fragment 251-270 binding compounds – biochemical, small-molecule microarray, fluorescence 635/667 nm, 0.1 µg/mL protein, primary screen (AID 1182). The note with it: fluorescent protein binding, 635 nm, higher = more signal, called active from +8 up or from −8 down.
The test system of assay [20] is XIP peptide (Xip251-270). In words: compounds binding XIP fragment 251-270 – biochemical, small-molecule microarray, fluorescence 635/667 nm, 0.5 µg/mL protein, primary screen (AID 1183). To be noted: fluorescence 635 nm, higher = more signal.

Chain of Dihydroorotate dehydrogenase (quinone), mitochondrial (Plasmodium falciparum (isolate 3D7)) (Q08210 whole entry, looked up): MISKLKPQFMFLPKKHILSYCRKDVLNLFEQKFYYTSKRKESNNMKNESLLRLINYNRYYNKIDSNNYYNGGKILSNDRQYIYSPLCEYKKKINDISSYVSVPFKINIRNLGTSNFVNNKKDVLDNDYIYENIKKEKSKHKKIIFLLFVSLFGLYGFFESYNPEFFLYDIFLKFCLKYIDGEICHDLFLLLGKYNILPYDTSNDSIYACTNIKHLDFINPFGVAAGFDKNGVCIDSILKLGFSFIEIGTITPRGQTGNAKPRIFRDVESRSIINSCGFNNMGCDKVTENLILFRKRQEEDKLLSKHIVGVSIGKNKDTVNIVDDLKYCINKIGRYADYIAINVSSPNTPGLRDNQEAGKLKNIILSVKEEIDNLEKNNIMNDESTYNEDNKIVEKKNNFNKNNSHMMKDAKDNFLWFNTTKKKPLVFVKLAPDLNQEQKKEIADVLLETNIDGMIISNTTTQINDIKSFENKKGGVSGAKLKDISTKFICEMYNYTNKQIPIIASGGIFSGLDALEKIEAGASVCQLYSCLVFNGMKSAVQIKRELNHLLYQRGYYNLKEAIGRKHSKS

With `C=C(COC)/C(=C/C[C@H](OC(C)=O)c1cccc(OCCO)c1)c1cc(C(=O)OC)ccc1OC`, the z-score in assay [1] is 0.81; in assay [2], -2.15; in assay [3], 0.0939; in assay [4], -1.1; in [5] it was 0.616; in [6] it was 1.88 (inactive). Moreover, the z-score in assay [7] was -0.252; in assay [8], 0.471; in assay [9], -1.03 (inactive); in assay [10], -0.231; in assay [11] it was -17.6 (active); in assay [12], 0.975 (inactive). Also, the z-score is -21.4 (active) in assay [14], 1.24 (inactive) in assay [15], 0.802 (inactive) in assay [16] and 0.59 in assay [17]. The composite z-score was -9.35 (active) in [13], 0.0077 in assay [18], 0.876 (inactive) in [19] and 0.876 in assay [20].
As for `NCCCCCCNC(=O)[C@@H]1C[C@@H]2C(=O)N[C@@H](Cc3ccccc3)C(=O)N2[C@@H]1c1ccc(O)cc1`, the z-score is 1.09 in [1]; -0.46 in assay [2]; 0.0892 in [3]; -0.141 in assay [4]; 0.666 in assay [5]; -0.386 (inactive) in [6]. Also, the z-score in assay [7] is 0.0478; in assay [8], 0.188; in assay [9] it was 1.19 (inactive); in [10] it was 0.368; in [11], -1.77 (inactive); in [12], 1.38 (inactive). Further, the z-score in assay [14] is -0.509 (inactive); in assay [15], 0.236 (inactive); in assay [16] it was 0.476 (inactive); in [17], 1.53. Moreover, the composite z-score in assay [13] was 0.687 (inactive); in [18], -0.305; in assay [19], 0.208 (inactive); in [20], 0.225.
`CCCNC(=O)[C@@H]1c2ccccc2C(=O)N(Cc2cc(C(F)(F)F)cc(C(F)(F)F)c2)[C@H]1c1ccc(CO)cc1`: the z-score is 1.6 in [1]; 0.174 in assay [2]; -0.298 in assay [3]; -1 in assay [4]; 1.4 in assay [5]; -0.652 (inactive) in assay [6]. For the same compound, the z-score in [7] is 0.188; in assay [8], 1.01; in assay [9], 0.741 (inactive); in assay [10], 0.397; in assay [11], -0.367 (inactive); in assay [12] it was 1.52 (inactive). Also, the z-score in assay [14] is 0.288 (inactive); in [15] it was 1.06 (inactive); in [16], -0.625 (inactive); in assay [17] it was 1.63. The composite z-score is 0.754 (inactive) in assay [13], -0.374 in [18], 0.133 (inactive) in assay [19] and 0.219 in [20].
As to `CO[C@H]1O[C@H](CO)[C@@H](OC(=O)CCc2ccccc2)[C@@H]2OC(=O)[C@H](Cc3ccccc3)C/C=C/C[C@@H](Cc3ccccc3)C(=O)O[C@@H]12`, the z-score was 0.234 in assay [1]; 0.62 in [2]; -0.0096 in assay [3]; 0.212 in assay [4]; 0.443 in assay [5]; 0.886 (inactive) in assay [6]. The z-score in assay [7] was 0.12; in assay [8], 0.119; in assay [9], 1.43 (inactive); in [10] it was 1.02; in assay [11] it was -2.53 (inactive); in assay [12] it was 0.832 (inactive). Besides, the z-score in assay [14] is -0.103 (inactive); in assay [15] it was 1.19 (inactive); in [16], 0.754 (inactive); in assay [17], 0.884. Also, the composite z-score in assay [13] is -15.6 (active); in assay [18], -0.039; in assay [19], 1.2 (inactive); in assay [20] it was -0.0342.
Consider `CC(=O)OC(C/C=C\B1OC(C)(C)C(C)(C)O1)c1ccccc1` (stereo not given), for which the z-score in assay [1] is 0.554; in [2], 0.467; in assay [3], 0.345; in [4], 0.0422; in assay [5] it was 2.03; in assay [6], 2.31 (inactive). Further, the z-score in assay [7] was -0.457; in assay [8] it was 0.962; in [9], 0.273 (inactive); in assay [10], 0.518; in assay [11] it was -2.1 (inactive); in assay [12], 1.14 (inactive). Moreover, the z-score was -4.44 (inactive) in assay [14], 1.5 (inactive) in assay [15], 0.57 (inactive) in assay [16] and 0.157 in assay [17]. Also, the composite z-score is 0.339 (inactive) in assay [13], -0.0256 in assay [18], -0.65 (inactive) in [19] and -0.842 in assay [20].
In the case of `COC(=O)C1=CC(c2ccc(CO)cc2)=CC(C2CC2)N(C)C=C1C(=O)OC` (stereo not given), the z-score in assay [1] was 1.31; in assay [2] it was 0.295; in [3], 1.07; in [4], -0.503; in assay [5] it was 1.47; in [6], 0.935 (inactive). Also, the z-score in assay [7] was 0.515; in [8], 1.12; in assay [9] it was 0.419 (inactive); in assay [10] it was 0.578; in assay [11] it was -2.82 (inactive); in assay [12], 0.833 (inactive). The z-score in assay [14] is -3.29 (inactive); in assay [15] it was 0.983 (inactive); in [16] it was 1.28 (inactive); in [17], 0.842. Further, the composite z-score in [13] is -0.782 (inactive); in [18] it was -0.0388; in [19], 1.8 (inactive); in assay [20], -0.407.
As for `O=C(O)[C@H]1C[C@H]2C(=O)NCC(=O)N2[C@H]1c1cccc(OCCO)c1`, the z-score in [1] was 0.926; in [2], -0.59; in assay [3], -1.13; in assay [4] it was -0.319; in [5], 1.27; in assay [6], -0.116 (inactive). Further, the z-score in [7] was -0.186; in assay [8], 1.14; in assay [9], -0.0876 (inactive); in [10], 0.354; in assay [11], -1.62 (inactive); in assay [12], 1.21 (inactive). The z-score in [14] was -1.25 (inactive); in assay [15] it was 0.712 (inactive); in assay [16] it was -0.057 (inactive); in assay [17], 0.62. In addition, the composite z-score was -1.04 (inactive) in assay [13], 0.182 in [18], 0.865 (inactive) in assay [19] and 0.938 in [20].
For the compound `C=CCN1C(=O)[C@]2(O[C@H](CCn3cc([C@H](O)c4ccccc4)nn3)[C@@H]([Si](C)(C)c3ccc(OC)cc3)[C@@H]2C)c2cc(N3CCOC3=O)ccc21`, the z-score in [1] was 3.08; in assay [2], -0.812; in [3], -1.98; in assay [4], -2.86; in [5] it was 3.15; in [6] it was 2.62 (inactive). In addition, the z-score was -0.906 in assay [7]; -0.286 in [8]; -2.25 (inactive) in assay [9]; -1.22 in assay [10]; -0.506 (inactive) in [11]; -0.72 (inactive) in [12]. In addition, the z-score in assay [14] was 0.58 (inactive); in assay [15] it was 1.84 (inactive); in assay [16] it was 1.06 (inactive); in assay [17] it was -1.23. The composite z-score in assay [13] is -0.175 (inactive); in [18], -0.0721; in assay [19], 0.865 (inactive); in assay [20], -0.0533.
